PubChem BioAssay (NCI)
This is part of a sample that, as a whole, favours compounds with a hit. Of some 83,000 tested, about 20% had one in any assay.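 Testing used 96-well plates and a 48-hour single-concentration exposure. Example: -40 means 40% of the starting cells died.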 Activity calls are given as the source filed them. Rule for the calls: active = growth percent below 10; inactive = the rest.

Assays:
Assay in all cases: NCI-60 one-dose screen, 48 h (100 = growth as untreated, 0 = no growth, -100 = all killed)
Details in all cases: 10 µM unless noted
SK-MEL-2 melanoma = system: SK-MEL-2 melanoma
EKVX NSCLC = system: EKVX NSCLC
SN12C renal = system: SN12C renal
UO-31 renal = system: UO-31 renal
TK-10 renal = system: TK-10 renal
ACHN renal = system: ACHN renal
CAKI-1 renal = system: CAKI-1 renal
A498 renal = system: A498 renal
CCRF-CEM leukemia = system: CCRF-CEM leukemia
MOLT-4 leukemia = system: MOLT-4 leukemia
SR leukemia = system: SR leukemia
RPMI-8226 leukemia = system: RPMI-8226 leukemia
OVCAR-8 ovarian = system: OVCAR-8 ovarian
OVCAR-5 ovarian = system: OVCAR-5 ovarian
OVCAR-4 ovarian = system: OVCAR-4 ovarian
SK-OV-3 ovarian = system: SK-OV-3 ovarian
IGROV1 ovarian = system: IGROV1 ovarian
OVCAR-3 ovarian = system: OVCAR-3 ovarian
NCI/ADR-RES ovarian = system: NCI/ADR-RES ovarian

Measured: growth

Cc1ccc2c(N)c(C(=O)Nc3ccc(-c4ccccc4)cc3)sc2n1
inactive: SK-MEL-2 melanoma 58.9% | EKVX NSCLC 22.7% | SN12C renal 65.1% | UO-31 renal 56.1% | TK-10 renal 75.3% | ACHN renal 60.1% | CAKI-1 renal 59.4% | A498 renal 114% | CCRF-CEM leukemia 55.4% | MOLT-4 leukemia 50.9% | SR leukemia 43.1% | RPMI-8226 leukemia 49.2% | OVCAR-8 ovarian 73.4% | OVCAR-5 ovarian 71% | OVCAR-4 ovarian 47.3% | SK-OV-3 ovarian 60.3% | IGROV1 ovarian 72.5% | OVCAR-3 ovarian 79.1% | NCI/ADR-RES ovarian 50.5%

COc1cc(-c2ccc(/C=N/NC(=O)c3[nH]c4ccc(Br)cc4c3-c3ccccc3)o2)cc(OC)c1OC
inactive: SK-MEL-2 melanoma 107% | EKVX NSCLC 65.7% | SN12C renal 96.3% | UO-31 renal 102% | TK-10 renal 112% | ACHN renal 76% | CAKI-1 renal 74.5% | A498 renal 134% | CCRF-CEM leukemia 69.5% | MOLT-4 leukemia 77.3% | SR leukemia 78% | RPMI-8226 leukemia 63.2% | OVCAR-8 ovarian 67.2% | OVCAR-5 ovarian 99.6% | OVCAR-4 ovarian 92.3% | SK-OV-3 ovarian 92.6% | IGROV1 ovarian 95.1% | OVCAR-3 ovarian 95.6% | NCI/ADR-RES ovarian 59%

N#Cc1c(-c2cccc(Cl)c2Cl)cc(-c2ccc3ccccc3c2)[nH]c1=O
inactive: SK-MEL-2 melanoma 126% | EKVX NSCLC 49% | SN12C renal 19.1% | UO-31 renal 24.6% | TK-10 renal 48.9% | ACHN renal 40.8% | CAKI-1 renal 47.2% | A498 renal 87.5% | CCRF-CEM leukemia 38.3% | MOLT-4 leukemia 71.5% | SR leukemia 67.4% | RPMI-8226 leukemia 68.3% | OVCAR-8 ovarian 41.5% | OVCAR-5 ovarian 77.4% | SK-OV-3 ovarian 99.7% | IGROV1 ovarian 65.1% | OVCAR-3 ovarian 31.6% | NCI/ADR-RES ovarian 42.4%
active: OVCAR-4 ovarian 4.49%

COc1cccc(-c2c(C#N)c(-c3ccc(Cl)cc3)nc3n[nH]c(-c4ccc(Cl)cc4)c23)c1
active: MOLT-4 leukemia 2.7% | RPMI-8226 leukemia 7.25%
inactive: SK-MEL-2 melanoma 53.1% | EKVX NSCLC 33.9% | SN12C renal 44.8% | UO-31 renal 35.2% | TK-10 renal 71.8% | ACHN renal 56.2% | CAKI-1 renal 39.1% | A498 renal 100% | CCRF-CEM leukemia 23.7% | SR leukemia 16.3% | OVCAR-8 ovarian 48.3% | OVCAR-5 ovarian 69% | OVCAR-4 ovarian 26.5% | SK-OV-3 ovarian 43.9% | IGROV1 ovarian 65.2% | OVCAR-3 ovarian 58% | NCI/ADR-RES ovarian 59.3%

COc1ccc(NC(=O)c2sc3nc(C(C)C)ccc3c2N)cc1
inactive: SK-MEL-2 melanoma 97.5% | EKVX NSCLC 43.2% | SN12C renal 74.1% | UO-31 renal 72.5% | TK-10 renal 93.1% | ACHN renal 81.2% | CAKI-1 renal 80.7% | A498 renal 84.4% | CCRF-CEM leukemia 54.6% | MOLT-4 leukemia 67.5% | SR leukemia 60% | RPMI-8226 leukemia 54.5% | OVCAR-8 ovarian 89.1% | OVCAR-5 ovarian 83.2% | OVCAR-4 ovarian 56.7% | SK-OV-3 ovarian 97.9% | IGROV1 ovarian 100% | OVCAR-3 ovarian 93.9% | NCI/ADR-RES ovarian 59.6%

CSc1ccc(NC(=O)c2ccc3nnn(/C(C#N)=C/c4ccccn4)c3c2)cc1
active: SK-MEL-2 melanoma -96.3% | EKVX NSCLC -99.6% | SN12C renal -99.9% | UO-31 renal -100% | TK-10 renal -98.5% | ACHN renal -100% | CAKI-1 renal -93.5% | CCRF-CEM leukemia 6.95% | MOLT-4 leukemia 6.04% | SR leukemia -6.85% | RPMI-8226 leukemia -32.6% | OVCAR-8 ovarian -60.6% | OVCAR-5 ovarian -78.6% | OVCAR-4 ovarian -97.4% | IGROV1 ovarian -76.7% | OVCAR-3 ovarian -70.7% | NCI/ADR-RES ovarian -83.9%
inactive: A498 renal 45.1% | SK-OV-3 ovarian 25.5%

O=C(O)c1ccc(-c2ccc(/C=N/NC(=O)c3[nH]c4ccc(Br)cc4c3-c3ccccc3)o2)cc1
inactive: EKVX NSCLC 22.3% | UO-31 renal 24.5% | TK-10 renal 41.2% | ACHN renal 32.5% | CAKI-1 renal 38.5% | A498 renal 98.5% | MOLT-4 leukemia 14.1% | RPMI-8226 leukemia 14.8% | OVCAR-5 ovarian 75.9% | OVCAR-4 ovarian 38% | SK-OV-3 ovarian 41.1% | IGROV1 ovarian 17.8% | NCI/ADR-RES ovarian 18.1%
active: SK-MEL-2 melanoma -16.5% | SN12C renal 5.99% | CCRF-CEM leukemia -0.481% | SR leukemia 5.35% | OVCAR-8 ovarian -15.4% | OVCAR-3 ovarian 1.4%

NS(=O)(=O)c1ccc(-n2cc(-c3cccc(NC(=O)c4cc(C(F)(F)F)cc(C(F)(F)F)c4)c3)nn2)cc1
inactive: SK-MEL-2 melanoma 81.8% | EKVX NSCLC 63.8% | SN12C renal 74.7% | UO-31 renal 102% | TK-10 renal 72.9% | ACHN renal 66.1% | CAKI-1 renal 75.3% | A498 renal 152% | CCRF-CEM leukemia 75.4% | MOLT-4 leukemia 75.1% | SR leukemia 47.4% | RPMI-8226 leukemia 90% | OVCAR-8 ovarian 40.7% | OVCAR-5 ovarian 70.5% | OVCAR-4 ovarian 85.9% | SK-OV-3 ovarian 68.4% | IGROV1 ovarian 63.1% | OVCAR-3 ovarian 78.5% | NCI/ADR-RES ovarian 81.6%

CC(C)c1ccc2c(N)c(C(=O)Nc3ccc(C(F)(F)F)cn3)sc2n1
inactive: SK-MEL-2 melanoma 77.6% | EKVX NSCLC 26.4% | SN12C renal 70.5% | UO-31 renal 62% | TK-10 renal 76.5% | ACHN renal 49% | CAKI-1 renal 55.2% | A498 renal 115% | CCRF-CEM leukemia 34.1% | SR leukemia 41.9% | RPMI-8226 leukemia 37.9% | OVCAR-8 ovarian 63.8% | OVCAR-5 ovarian 89.9% | OVCAR-4 ovarian 32.4% | SK-OV-3 ovarian 83.9% | IGROV1 ovarian 81.2% | OVCAR-3 ovarian 83% | NCI/ADR-RES ovarian 25%
active: MOLT-4 leukemia 7.3%

COc1cc(/C=C/C(=O)c2nnn(-c3ccc(Cl)cc3)c2C)cc(OC)c1OC
active: CCRF-CEM leukemia -19.2% | MOLT-4 leukemia -10.7% | SR leukemia 5.48% | RPMI-8226 leukemia -7.65% | NCI/ADR-RES ovarian 8.27%
inactive: SK-MEL-2 melanoma 51.3% | EKVX NSCLC 10.1% | SN12C renal 15.5% | UO-31 renal 54% | TK-10 renal 86.7% | ACHN renal 42.4% | CAKI-1 renal 43.2% | A498 renal 132% | OVCAR-8 ovarian 31.8% | OVCAR-5 ovarian 47.8% | OVCAR-4 ovarian 34.7% | SK-OV-3 ovarian 59.4% | IGROV1 ovarian 59.3% | OVCAR-3 ovarian 22.9%

COc1cc(-c2cc(-c3cccc(OCC(=O)O)c3)[nH]c(=O)c2C#N)cc(OC)c1OC
inactive: SK-MEL-2 melanoma 132% | EKVX NSCLC 91.8% | SN12C renal 102% | UO-31 renal 81.8% | TK-10 renal 102% | ACHN renal 97% | CAKI-1 renal 82.2% | A498 renal 101% | CCRF-CEM leukemia 93.7% | MOLT-4 leukemia 85.9% | SR leukemia 83.6% | RPMI-8226 leukemia 98.6% | OVCAR-8 ovarian 102% | OVCAR-5 ovarian 96.8% | OVCAR-4 ovarian 98.2% | SK-OV-3 ovarian 100% | IGROV1 ovarian 109% | OVCAR-3 ovarian 110% | NCI/ADR-RES ovarian 104%

CC(=O)Nc1cccc(Nc2nccc(N[C@@H](C)c3ccccc3)n2)c1
inactive: SK-MEL-2 melanoma 41.5% | EKVX NSCLC 16.6% | SN12C renal 15.4% | UO-31 renal 25.9% | TK-10 renal 29.1% | ACHN renal 12.7% | CAKI-1 renal 29% | A498 renal 68% | CCRF-CEM leukemia 24.9% | MOLT-4 leukemia 20.5% | OVCAR-5 ovarian 34.2% | OVCAR-4 ovarian 50.7% | SK-OV-3 ovarian 38.9% | IGROV1 ovarian 15.9% | OVCAR-3 ovarian 18%
active: SR leukemia 2.48% | RPMI-8226 leukemia 8.53% | OVCAR-8 ovarian 9.3% | NCI/ADR-RES ovarian 3.58%

C=Cn1cc(C(=O)O)c(=O)c2cc(F)c(N3CCN(c4nccc(-c5nccs5)n4)CC3)cc21
inactive: CCRF-CEM leukemia 15.3% | OVCAR-4 ovarian 10.7%
active: SK-MEL-2 melanoma -83.2% | EKVX NSCLC -24.2% | SN12C renal -16.8% | UO-31 renal -61.5% | TK-10 renal -13.2% | ACHN renal -43% | CAKI-1 renal -37.1% | A498 renal -21.4% | MOLT-4 leukemia 1.77% | SR leukemia -35.2% | RPMI-8226 leukemia -24% | OVCAR-8 ovarian 7.65% | OVCAR-5 ovarian -25.6% | SK-OV-3 ovarian -35.8% | IGROV1 ovarian -30.3% | OVCAR-3 ovarian -4.52% | NCI/ADR-RES ovarian -39.5%

O=C(O)c1cccc(-c2ccc(/C=N/NC(=O)c3[nH]c4ccc(Br)cc4c3-c3ccccc3)s2)c1
active: NCI/ADR-RES ovarian -22.5%
inactive: SK-MEL-2 melanoma 26.3% | EKVX NSCLC 35.2% | SN12C renal 57.5% | UO-31 renal 47.9% | TK-10 renal 86.8% | ACHN renal 44.1% | CAKI-1 renal 74.7% | A498 renal 100% | CCRF-CEM leukemia 31% | MOLT-4 leukemia 45.3% | SR leukemia 24.1% | RPMI-8226 leukemia 54.2% | OVCAR-8 ovarian 44.9% | OVCAR-5 ovarian 112% | OVCAR-4 ovarian 42% | SK-OV-3 ovarian 103% | IGROV1 ovarian 37.9% | OVCAR-3 ovarian 22.3%

CCOc1ccc(-c2c(C#N)c(-c3ccc(Cl)cc3)nc3n[nH]c(-c4ccc(Cl)cc4)c23)cc1OC
active: MOLT-4 leukemia -3.16%
inactive: SK-MEL-2 melanoma 64% | EKVX NSCLC 26.6% | SN12C renal 69.2% | UO-31 renal 33.2% | TK-10 renal 90% | ACHN renal 53.4% | CAKI-1 renal 53.1% | A498 renal 114% | CCRF-CEM leukemia 33.7% | SR leukemia 18.8% | RPMI-8226 leukemia 17.3% | OVCAR-8 ovarian 79.3% | OVCAR-5 ovarian 72.2% | OVCAR-4 ovarian 51.2% | SK-OV-3 ovarian 63.4% | IGROV1 ovarian 62.9% | OVCAR-3 ovarian 67.5% | NCI/ADR-RES ovarian 62%
